# Test results as given in PMC4552634, “A New Set of Chemical Starting Points with Plasmodium falciparum Transmission-Blocking Potential for Antimalarial Drug Discovery” (PLoS ONE, 2015).
# About 3,200 (25%) of roughly 13,000 compounds showed an effect of 50% or more. The list shows a part of the results.
# Test system: P. falciparum stage V gametocytes
# Design: BacTiter-Glo ATP luminescence viability of purified stage V gametocytes in 384-well plates, per cent inhibition versus DMSO
# Conditions: 48 h, 5 µM; inhibitor
row,SMILES,% Inhibition
1,COc1cc2nc(N3CCC(CNC(=O)c4ccc(-c5ccc(C(=O)N(C)C)cc5)cc4)CC3)nc(N)c2cc1OC [TCMDC-138719],58.63%
2,Cc1cc(N2CCC(NS(=O)(=O)c3ccccc3)CC2)nc(Nc2cccc(C#N)c2)n1 [TCMDC-134213],22.13%
3,COCCNCc1ccc(-c2cccc(CN(C(=O)CCC3CCCC3)C3CCN(Cc4ccccc4)CC3)c2)cc1 [TCMDC-140552],102.7%
4,C#CCCOc1ccc2ccccc2c1CNCCCCCCNCc1c(OCCC#C)ccc2ccccc12 [TCMDC-137832],106.3%
5,CN(C)CCN(C)Cc1nc(-c2ccc3c(Nc4ccc(Oc5ccccc5)cc4)ccnc3c2)cs1 [TCMDC-138408],77.6%
6,CCNc1cc(C(=O)N[C@@H](Cc2ccccc2)[C@H](O)CNC2(Cc3cccc(Cl)c3)CCC2)cc(N2CCCCS2(=O)=O)c1 [TCMDC-135383],17.64%
7,Cc1nc2ccc(F)cc2n1C1CCN(C(=O)Cc2ccc(F)c(F)c2)CC1 [TCMDC-124794],73.02%
8,COc1cccc(NC(=O)Nc2c(-c3cccc(C(F)(F)F)c3)c(C(F)(F)F)nn2C)c1 [TCMDC-124575],19.24%
9,CC(C)CNCc1ccc(-c2cccc(CN(C(=O)NC3CCCCC3)C3CCN(Cc4ccccc4)CC3)c2)cc1 [TCMDC-140628],92.69%
10,CN(CCCc1c[nH]c2ccccc12)CC1CCN(C(=O)/C=C/c2ccc(Cl)c(Cl)c2)CC1 [TCMDC-140117],55.67%
11,O=C(c1cccc(Cl)c1)N1CCN(c2ccc([N+](=O)[O-])c(NC3CC3)c2)CC1 [TCMDC-125827],67.12%
12,CN1CCN(CC(O)CNC(=O)Nc2ccc(Cl)cc2)CC1 (centres unmarked) [TCMDC-134633],21.11%
13,CC(C)c1cccc(C(NC(=O)[C@H]2Cc3ccccc3CN2C(=O)c2cccc(N3CCOCC3)c2)C2CCCC2)c1 (some centres unmarked) [TCMDC-138264],2.743%
14,CN(CC1CCC(NC(=O)/C=C/c2ccc(Cl)c(Cl)c2)CC1)C1CCC(c2c[nH]c3ccccc23)CC1 (stereo not drawn) [TCMDC-140213],-15.26%
15,CS(=O)(=O)c1ccc(-c2nc(NCC3CCCCC3)cc(C(F)(F)F)n2)cc1 [TCMDC-138597],3.227%
16,CCCC(C)Nc1nc(C)cc(N[C@@H](Cc2ccccc2)C(=O)NCCOc2ccccc2)n1 (stereo partly drawn) [TCMDC-134765],-43.65%
17,CCCCc1ccc(-c2ccc(-c3c(C)[nH]c(C)c(Br)c3=O)cn2)cc1 [TCMDC-135687],10.67%
18,COc1cc(Cc2cnc(N)nc2N)cc(OCc2cccc(C(=O)O)c2)c1OC [TCMDC-137888],-0.7108%
19,O=[N+]([O-])c1cccc(Nc2cncc(-c3ccc(CO)cc3)c2)c1 [TCMDC-136670],46.28%
20,CC(C)(C)c1ccc(NC(=O)c2cccc(CN3CCCN(CC4CCCCC4)CC3)c2)cc1 [TCMDC-135980],-75.44%
21,CC[C@H](C)CNC(=O)c1cccc(-c2cccc(CN3CCC(N4CCCC4)CC3)c2)n1 [TCMDC-134224],16.22%
22,CCCC(CNCc1cccc(OCC)c1)CNc1cc(=O)c2ccccc2[nH]1 (centres unmarked) [TCMDC-139432],35.2%
23,COc1cc2c(cc1COc1ccccc1)CCN1Cc3cc(OC)c(OC)cc3CC21 (centres unmarked) [TCMDC-141984],-4.56%
24,Cc1ccc(-c2nc3ccc(C(=O)NC4CCC(N5CCCc6ccc(C#N)cc6C5)CC4)cc3[nH]2)cc1 (centres unmarked) [TCMDC-133551],-1.563%
25,CN(C)c1ccc(CN2CCC(NC(=O)c3ccc(-c4ccccc4Cl)s3)CC2)cc1 [TCMDC-134328],-0.5721%

row,SMILES,% Inhibition
1,Cc1[nH]c(C)c(-c2ccc(Oc3cc(Cl)cc(Cl)c3)cc2)c(=O)c1Br [TCMDC-137392],48.81%
2,O=C(N[C@@H](CC1CCCCC1)C(=O)NC1CC1)c1ccc(O)c(-c2cccc(C(F)(F)F)c2)c1 [TCMDC-140807],9.846%
3,O=C(C=Cc1ccc(Cl)c(Cl)c1)NCCCCCN1CCCC(CCCNC(=O)C2CC2c2ccccc2)C1 (stereo not drawn) [TCMDC-139578],25.82%
4,O=C(Cc1ccc(-c2ccccc2)cc1)N[C@H]1CCN(Cc2ccc(OCCCN3CCCCC3)cc2)C1 [TCMDC-141776],70.4%
5,CC[C@H]1CN2CC[C@@H]1C[C@H]2[C@H](O)c1cc(-c2ccc(Cl)c(Cl)c2)nc2ccc(O)cc12 [TCMDC-141362],95.45%
6,COc1cc(Cc2cnc(N)nc2N)cc(OCCCCCCC(=O)O)c1OC [TCMDC-137630],-3.564%
7,Cc1c(C(=O)Nc2cc(Sc3ccc(F)cc3)cc([N+](=O)[O-])c2)sc2ncn(Cc3ccccc3F)c(=O)c12 [TCMDC-125703],1.963%
8,CC(C)NCc1cccc(-c2ccc(NS(=O)(=O)c3cccc4cccnc34)cc2)c1 [TCMDC-136480],43.51%
9,Brc1ccccc1CNc1ccnc(NCCn2ccnc2)n1 [TCMDC-134666],85.3%
10,CN(c1ccc2c(c1)nc(Nc1cc(C(C)(C)C)on1)n2C)c1ccnc(Nc2ccc(CS(C)(=O)=O)cc2)n1 [TCMDC-141892],-9.766%
11,CCC(=O)Oc1ccc(NC(=O)c2cccc(OC)c2)cc1 [TCMDC-131408],8.36%
12,CNc1ccc(CNCc2cccc(-c3ccc(-c4nc5ccccc5[nH]4)s3)c2)cc1.O=C(O)C(F)(F)F [TCMDC-132977],-37.37%
13,O=c1cc(NCCCNCc2ccc(C(F)(F)F)s2)[nH]c2ccccc12 [TCMDC-140767],-70.92%
14,COc1ccc(CNCc2cccc(-c3ccc(-c4nc5ccc(C(F)(F)F)cc5[nH]4)cc3)c2)cc1 [TCMDC-132723],-32.29%
15,CN1CCC(NCc2cccc(-c3ccc(S(=O)(=O)NCc4ccccc4)c(F)c3)c2)CC1 [TCMDC-132219],107.3%
16,Nc1c2ccccc2nc2cc(Cl)ccc12 [TCMDC-141999],16.16%
17,OCC1CCN(Cc2cccc(C#Cc3cc4ncnc(Nc5ccc(OCc6cccc(F)c6)c(Cl)c5)c4s3)n2)CC1 [TCMDC-138841],11.44%
18,c1ccc(CCNCc2ccc(-c3ccc(CNc4ccc5ncccc5c4)cc3)cc2)cc1 [TCMDC-140725],-47.08%
19,N#Cc1ccc(-c2ccc(C(=O)NCCCCN3CCC(c4ccc5c(c4OCc4ccncc4)CCCC5)CC3)cc2)cc1 [TCMDC-138732],54.86%
20,COc1ccc2c(c1)CC(CNC[C@H](O)c1cccc(Cl)c1)CC2 (some centres unmarked) [TCMDC-131994],-12.5%
21,Cc1cc(NCCCN2CCCC2=O)n2c(nc3ccccc32)c1C#N [TCMDC-124485],-25.7%
22,O=C(Nc1ccc(OC2CCN(Cc3ccc(F)cc3)CC2)c(Cl)c1)c1ccoc1 [TCMDC-133744],29.48%
23,Cc1cc(N[C@@H](Cc2ccccc2)C(=O)NC2CCCC2)nc(NCCOc2ccccc2)n1 [TCMDC-134755],31.62%
24,CC(CN(C)C)C(=O)Nc1cccc(-c2ccc(-c3nc4ccccc4[nH]3)cc2)c1 (stereo not drawn) [TCMDC-137107],-47.86%
25,O=C(Nc1cc(Cl)ccc1Cl)N[C@H]1CCN(CCCCCNC(=O)C2CC2c2ccc(Cl)c(Cl)c2)C1 (some centres unmarked) [TCMDC-136265],55.1%

row,SMILES,% Inhibition
1,COc1ccc2nc(C)cc(NN=Cc3ccc([N+](=O)[O-])o3)c2c1 [TCMDC-142036],11.78%
2,CCCCCOc1ccc(NC2=CC(=O)C(=O)c3ccccc32)cc1 [TCMDC-125724],-1.294%
3,CCCN1CCN(CC(O)CNC(=O)Nc2ccc(Cl)cc2)CC1 (centres unmarked) [TCMDC-134645],-0.7262%
4,CC(C)(C)N1CCC(N(Cc2ccc(-c3ccc(C(F)(F)F)cc3)cc2)C(=O)Cn2c(CCc3cccc(F)c3F)cc(=O)c3ccccc32)CC1 [TCMDC-136007],109.9%
5,CC(C)NCc1ccc(-c2cccc(-c3nc4ccc(F)cc4[nH]3)c2)cc1 [TCMDC-132737],4.072%
6,Oc1ccc2[nH]cc(C3CCN(CCC(c4ccccc4)c4ccccc4)CC3)c2c1 [TCMDC-139017],-54.72%
7,CC(Cc1ccc(OCc2ccccc2)cc1)NCC(O)c1cccc(Cl)c1 (centres unmarked) [TCMDC-131473],11.58%
8,NC1=NC(c2ccccc2)(c2ccccc2)C(=O)N1Cc1ccccc1Br [TCMDC-136813],-33.84%
9,CS(=O)(=O)c1ccc(-n2nc(C(F)(F)F)cc2-c2ccc(C=NOCC(=O)O)o2)cc1 [TCMDC-132015],-3.43%
10,CN1CCN(c2cc3c(cc2Br)CCN3C(=O)Nc2ccc(-c3cnc4ccccc4c3)cc2)CC1 [TCMDC-139280],14.3%
11,CCc1c(C)nc(-n2nc(C)cc2NC(=O)C(CC)c2ccccc2)[nH]c1=O (centres unmarked) [TCMDC-124935],27.05%
12,COc1ccc(NC(=O)[C@H](CC(C)C)Nc2ccnc(Nc3ccccc3)n2)cc1 [TCMDC-134750],-9.476%
13,Cc1cc(-c2cccc3c(C(=O)N4CCc5cc6nccc(N7CCCN(C)CC7)c6cc54)cccc23)cc(C)n1 [TCMDC-140244],100.8%
14,CCCCNCc1ccc(-c2nc(CN(CCCn3ccnc3)C(=O)NC3CC3c3ccccc3)cs2)cc1 (stereo not drawn) [TCMDC-141638],80.86%
15,COc1cccc(N(CCCN2C(=O)c3cccc4cccc(c34)C2=O)C(=O)c2ccccc2C)c1 [TCMDC-124157],34.34%
16,CCc1ccc(NC(=O)c2ccc(CN3CCCN(Cc4cccs4)CC3)cc2)cc1 [TCMDC-136447],-19.53%
17,NC(N)=NC(=O)Nc1cc(Cl)c(Cl)c(Cl)c1 [TCMDC-137465],-8.846%
18,CC1(C)N=C(N)NC(Nc2ccc(F)c(F)c2)=N1 [TCMDC-123533],-23.61%
19,COc1ccc(CCNCc2ccc3c(C)cc(N)nc3c2)cc1 [TCMDC-138096],41.14%
20,FC(F)(F)c1ccc2[nH]c(-c3cccc(-c4ccc(CNCCN5CCNCC5)cc4)c3)nc2c1 [TCMDC-132872],109.9%
21,COc1c(C2CCN(CCCCNC(=O)C=Cc3cc4cc(Cl)ccc4o3)CC2)ccc2c1CCCC2 [TCMDC-135062],-50.69%
22,O=C(NCc1ccccc1)OC1CNCCC1c1ccc(C(O)Cc2ccccc2)cc1 (stereo not drawn) [TCMDC-141020],26.78%
23,Nc1ncc(-c2ccc(F)c(Cl)c2)c(N)n1 [TCMDC-137296],-16.29%
24,COc1cc(C(=O)N2CCOC(CCN3CCC4c5ccccc5CC43)(c3ccc(Cl)c(Cl)c3)C2)cc(OC)c1OC (stereo not drawn) [TCMDC-135567],-73.24%
